Source: PubChem BioAssay (National Center for Advancing Translational Sciences (NCATS))
Only some compounds are listed: those with a hit (about 21% of all), similar ones and a draw of the others.
AMA1 RON2 block: disrupts binding of P. falciparum AMA1 to RON2 | Potency, µM (top dose mostly 58.2 µM), without a hit: top-dose activity change, negative = inhibition, most hits filed as inhibitors | 0.2% of 360,000 active | AID 720542 | AlphaScreen AMA1-biotinylated RON2 peptide binding;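 note: potency is the fitted concentration of half-maximal effect; 0% = vehicle wells and -100% = peptide control; nearly all actives have a fitted effect of over 45% in size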
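AMA1 (3D7) with his tag at 25 nM final met compounds first, then biotinylated RON2 peptide at 25 nM; detection used donor plus acceptor beads, 10 µg/mL apiece, read by AlphaScreen after 30 min at room temperature.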
Shiga toxin inh: Shiga toxin inhibition | Vero cells, Shiga toxin protein synthesis inhibition reporter | inhibition, % at 38.7 µM | 9.2% of 290,000 active | AID 2315; in the data active = inhibition mostly above about 28%, no sharp cut-off; inactive = mostly below about 43%; note: 0% is about no effect
HCV inhibitor: inhibitors of hepatitis C virus infection; Huh7.5.1 HCVcc-Cre infection, luciferase reporter, 44 h; Potency, µM (top dose mostly 41.8 µM), for inactives: at the highest dose activity change, negative = inhibition, actives largely listed as inhibitors; 3.4% of 340,000 active; AID 651820; note: potency is the fitted concentration of half-maximal effect; % is set by controls: 0 for no effect and ±100 for the full control effect
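Cells (1,000/well) were plated 4 h before compound, then infected with HCVcc-Cre virus (~0.5 moi). After 44 h further culture, infection was read as luciferase luminescence following a 15 min substrate incubation at room temperature.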
Pf growth 48h: P. falciparum growth inhibition at 48 hours (one generation); 5.9% of 310,000 active; Potency, µM (top dose mostly 28.7 µM), for inactives: at the top dose activity change, negative = inhibition, most hits filed as inhibitors; P. falciparum luciferase growth in erythrocytes, 48 h; note: potency is the fitted concentration of half-maximal effect; % is set by controls: 0 for no effect and ±100 for the full control effect
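First compound was added to culture medium, then infected red cells at 0.1% parasitemia and 2% hematocrit (final). After incubation at 37 C under 5% CO2, luciferase detection reagent was dispensed and light output recorded.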
Pf growth 96h: P. falciparum growth inhibition at 96 hours; P. falciparum luciferase reporter growth, 96 h; Potency, µM (doses to about 28.7 µM), without a hit: top-dose activity change, negative = inhibition, actives largely listed as inhibitors; 6.9% of 320,000 active; AID 504834; note: potency is the fitted concentration of half-maximal effect; % is set by controls: 0 for no effect and ±100 for the full control effect
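Readout is luminescence from an integrated firefly luciferase in P. falciparum. Red cells, 2% hematocrit and 0.05% parasitemia final, were cultured with compound through two parasite generations (96 hours) at 37 C, 5% CO2.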
CHX counter: counter-screen for Shiga toxin inhibitors: cycloheximide protein synthesis inhibition | AID 2314 | cell reporter, cycloheximide protein synthesis inhibition counterscreen | 12% of 300,000 active | max response, %; in the data active = max response mostly above about 13%, no sharp cut-off; inactive = mostly below about 14%; note: read at 38.3 µM for the half of the compounds with a filed dose; 0% is about no effect
* hit, by the source's call; i = inactive; ? = inconclusive; · = no result given; [ ] = dose if it differs, or a comment. Unless noted, calls come from the whole dose curve; as a rule, active = well fitted curve in the direction sought with a large enough effect; inconclusive = small, poorly fitted or top-dose-only effect, or another doubt; inactive = no such curve, though single readings can be large; an effect the other way counts as inactive or inconclusive.

SMILES	AMA1 RON2 block	Shiga toxin inh	HCV inhibitor	Pf growth 48h	Pf growth 96h	CHX counter
CCC(=O)NNc1nc2c(F)cc(F)cc2s1	124%	3	20%	47%	82%	-1
Cc1ccc(C(C)(C)C)c(SCC(=O)Nc2nnc(C)s2)c1	-7%	-5	?	-7%	-12%	-1
CN(C(=O)COC(=O)c1ccc(=O)n(Cc2ccccc2)n1)C1CCCCC1	5%	·	-8%	5%	0%	·
Cc1ccccc1N=CC=C1OC(C)(C)C(C)(C)O1	8%	-9	5%	8.3µM*	36%	-1
CCNC(=O)C1CCCN(C(=O)c2cccc(C(F)(F)F)c2)CC1 (configuration not stated)	-3%	·	·	·	·	·
CCOc1ccc(S(=O)(=O)N2CCC(C(=O)NCC3CCCO3)CC2)cc1Cl (configuration not stated)	0%	-18	-11%	-3%	?	-1
COc1ccc(C2=NN(C(=O)CSc3ncccn3)C(c3ccc(OC)cc3)C2)cc1 (configuration not stated)	-15%	12	-13%	10µM*	?	11
Cc1c(-n2c(SCC(=O)O)nnc2-c2ccccc2Br)c(=O)n(-c2ccccc2)n1C	-20%	-3	8%	-6%	-1%	-2
O=C(COc1ccc([N+](=O)[O-])cc1)Nc1ccc2c(c1)OCO2	-11%	22	-30%	18%	-1%	11
Clc1ccccc1C=NNc1ccccn1	13%	·	-8%	·	·	·
CC(=O)Nc1sc2c(c1C(N)=O)CCC2	0%	-6	-6%	-22%	21%	-3
CCN(CC)S(=O)(=O)c1ccc(NC2=NS(=O)(=O)c3ccccc32)cc1	0%	-16	6%	·	-10%	-2
Cc1cccc(C)c1-n1c(C)cc(/C=N/NC(=O)CSc2ncccn2)c1C	-1%	-9	-5%	?	0%	6
CCCc1nc2ccccc2n1CCOc1ccccc1	-17%	-16	-11%	·	4.1µM*	1
Oc1cc(O)cc(O)c1	·	·	·	-6%	-29%	·
CCc1c(C)nc2ncnn2c1N1CCC(C(=O)Nc2ccc(C)cc2)CC1	9%	-21	?	?	12µM*	-2
C/C(=N\NC(=O)c1ccccc1C)c1cccnc1	20%	106*	8%	50%	-22%	31*
CCc1ccc(-c2nnn(CCC(=O)OC)n2)cc1	2%	48	10%	43%	4.7µM*	19*
COc1ccc(-c2cc(=O)c3ccc(O)cc3o2)cc1	-2%	·	-19%	·	·	·
CC1=C(C(=O)N(C)C)CC(CC(=O)NCc2ccco2)C(=O)N1Cc1ccccc1 (configuration not stated)	3%	·	·	·	·	·
O=C(O)C1CCC(=O)N1Cc1ccccc1Cl (configuration not stated)	-1%	-4	3%	1%	10µM*	-3
O=C(CSc1ccccn1)N1CCNC1=O	14%	·	9%	·	·	·
COC/C=C/C1=CC2=CC(=O)C(C)(OC(=O)c3cnc4ccccc4n3)C(=O)C2=CN1CCN1CCOCC1 (configuration not stated)	-11%	-3	-1%	?	9.3µM*	-2
COc1cccc(-c2ncc3ccccc3c2COC(=O)c2ccc(F)cc2)c1	-2%	·	?	?	?	·
O=C(CNC(=S)N(Cc1ccccc1)Cc1ccccc1F)NCCc1ccc(Cl)cc1	-23%	0	-4%	12µM*	?	3
SMILES	AMA1 RON2 block	Shiga toxin inh	HCV inhibitor	Pf growth 48h	Pf growth 96h	CHX counter
COc1ccccc1-n1c(SCC(=O)Nc2cc(C)on2)nc2c([nH]c3ccccc32)c1=O	-11%	10	?	-21%	12µM*	8
CCOC(=O)c1[nH]c2ccccc2c1NC(=S)Nc1cccc(C)c1C	125%	33	6%	80%	50%	29*
COc1ccccc1CNC(=O)c1cccc(S(=O)(=O)N2CCN(c3ccc(F)cc3)CC2)c1	-7%	·	11µM*	10µM*	?	·
COCCN=c1scc(-c2ccccc2)n1/N=C/c1c[nH]c2ccccc12	?	29	?	?	?	17*
O=[N+]([O-])c1ccc2oc(C(O)c3cccc(Cl)c3)cc2c1 (configuration not stated)	-13%	-3	-26%	?	?	-5
COc1ccccc1Nc1nc(N)nc(CSc2nccn2C)n1	-1%	45*	0%	22%	-18%	6
Cc1cc2c(N=O)c(NO)ccc2[nH]1	21%	50	?	3.7µM*	41%	11
Cc1ccnc(NC(=O)CC(NC(=O)c2ccccc2Cl)c2ccccc2)c1 (configuration not stated)	6%	·	?	133%	292%	·
Cn1nccc1C(=O)Nc1ccc(Cl)cc1	8%	68*	15%	95%	148%	28*
CCN(C(=O)CSc1nc2cc(S(=O)(=O)N(CC)CC)ccc2o1)C1CCS(=O)(=O)C1 (configuration not stated)	4%	6	?	?	?	-2
Cc1ccc(Cn2nnc3c(=O)[nH]c(C4CCN(S(=O)(=O)c5cc(C)ccc5C)CC4)nc32)cc1	0%	-12	?	5.2µM*	·	-2
O=C(Nc1ccc(Cl)cc1)c1ccc(OCC2CCCO2)cc1 (configuration not stated)	15%	95*	-30%	196%	i	42*
CC(OC(=O)c1cccc(S(=O)(=O)N2CCCCC2)c1)C(=O)NC1CCCCC1C (configuration not stated)	5%	-8	?	-10%	-1%	-2
O=C(NN1CCOCC1)c1cc(-c2ccc(Br)s2)nc2ccccc12	-6%	18	?	30%	0%	0
Cc1ccc(NC2=NC3(CCCCC3)N=C(N)N2)c(C)c1	-5%	-12	5%	?	8.3µM*	-3
CCN(C(=O)c1cccc(S(=O)(=O)N2CCCCC2)c1)C1CCS(=O)(=O)C1 (configuration not stated)	-8%	·	4%	-2%	-4%	·
CC(OC(=O)c1cc(=O)[nH]c2ccccc12)C(=O)N1C(C)CCCC1C (configuration not stated)	30%	·	1%	?	-26%	·
O=C(COC(=O)/C=C/c1ccc(F)cc1)Nc1ccc(S(=O)(=O)N2CCOCC2)cc1	-4%[11.6 µM]	·	6%	·	·	·
CCOc1ccc(NC(=O)N2CCC(c3nc4ccccc4[nH]3)CC2)cc1	2%	18	-6%	23%	?	4
Cn1c(-c2ccc(Br)o2)nc2cc(Br)ccc21	-15%	104*	-28%	322%	298%	52*
CC(Cc1cccs1)NC(=O)Nc1ccccc1 (configuration not stated)	-3%	64*	-7%	42%	2.9µM*	14
COc1ccc2c(c1)C(=NNc1ccc(C(=O)O)cc1)c1cc(OC)ccc1-2	-1%	43	14µM*	?	35%	9
